Molecules are shown by their SMILES. Records with an inconclusive call do not appear. Calls of active or inactive are those of the source. How the source made its calls: active means hit-call score of the fitted dose curve at least 0.9, where 1 is the maximum; inconclusive means response in the unintended direction; inactive means score below 0.9.

Consider 19 compounds from PubChem BioAssay (EPA / NIEHS).

Test [1] deals with human Beta-secretase (BACE), BACE1 (gene 23621) (UniProt P56817). Nature of the test: NVS_ENZ_hBACE: NovaScreen (NVS) Enzymatic Assay for human Beta-secretase (BACE) (AID 2283140).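 Further: hits are inhibitors that reduce fluorescent substrate signal versus DMSO.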 The method in brief:
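Enzyme activity of SF9-produced BACE1 is measured cell-free by fluorescence, 1 hour post dosing, normalised to DMSO. Screening used 25 uM in duplicate, with concentration-response follow-up for actives.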

The target of test [2] is human Elastase, ELANE (gene 1991) (UniProt P08246). Nature of the test: NVS_ENZ_hElastase: NovaScreen (NVS) Enzymatic Assay for human Elastase (AID 2283153). The method in brief: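 Concentration-response to 50 uM max, run singly for chemicals passing a threshold (e.g., 30% inhibition) in a duplicate 25 uM single-point screen. Neutrophil-derived human elastase, absorbance read-out of enzyme activity at 1.5 h; DMSO baseline.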
human Elastase, ELANE (gene 1991), sequence (P08246 whole entry, looked up): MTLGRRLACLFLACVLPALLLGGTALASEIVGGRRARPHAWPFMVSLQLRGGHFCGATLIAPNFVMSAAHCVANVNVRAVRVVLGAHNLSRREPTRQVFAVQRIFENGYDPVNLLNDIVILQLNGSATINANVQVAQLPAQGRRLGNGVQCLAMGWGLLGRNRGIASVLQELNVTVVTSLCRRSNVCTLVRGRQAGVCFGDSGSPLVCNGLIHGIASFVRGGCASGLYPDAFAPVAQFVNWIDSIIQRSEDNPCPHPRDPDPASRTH

Test [3] has as its target human AKT serine/threonine Kinase 1 (AKT1), AKT1 (gene 207) (UniProt P31749). Description: NVS_ENZ_hAKT1: NovaScreen (NVS) Enzymatic Assay for human AKT serine/threonine Kinase 1 (AKT1) (AID 2283138). In short, it runs like this: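 A biochemical assay with recombinant enzyme and specific substrate, read by fluorescence intensity with mobility-shift separation 1 hour after dosing. Actives from 25 uM duplicate screening were titrated up to 50 uM against DMSO baseline.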

For test [4], the target named is human AKT serine/threonine Kinase 2 (AKT2), AKT2 (gene 208) (UniProt P31751). Description: NVS_ENZ_hAKT2: NovaScreen (NVS) Enzymatic Assay for human AKT serine/threonine Kinase 2 (AKT2) (AID 2283141). The method in brief: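 Cell-free fluorescence/electrophoretic mobility shift readout of recombinant human AKT2 activity, 1 h after chemical dosing. Duplicate primary screen at 25 uM, then singleton concentration-response up to 50 uM; loss of signal versus DMSO baseline.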
human AKT serine/threonine Kinase 2 (AKT2), AKT2 (gene 208), sequence (P31751 whole entry, looked up): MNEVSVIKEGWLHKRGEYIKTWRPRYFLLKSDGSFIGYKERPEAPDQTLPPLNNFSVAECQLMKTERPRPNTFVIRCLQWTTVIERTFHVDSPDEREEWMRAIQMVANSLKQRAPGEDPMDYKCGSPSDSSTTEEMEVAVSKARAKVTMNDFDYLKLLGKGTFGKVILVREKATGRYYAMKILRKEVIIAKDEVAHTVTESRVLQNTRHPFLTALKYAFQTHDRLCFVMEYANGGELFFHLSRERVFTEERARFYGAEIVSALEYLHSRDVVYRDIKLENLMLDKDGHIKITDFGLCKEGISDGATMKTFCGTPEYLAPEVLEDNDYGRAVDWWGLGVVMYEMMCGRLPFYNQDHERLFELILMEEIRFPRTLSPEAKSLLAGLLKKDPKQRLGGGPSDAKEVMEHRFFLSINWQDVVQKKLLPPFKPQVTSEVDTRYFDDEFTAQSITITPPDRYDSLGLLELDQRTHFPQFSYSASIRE

Test [5] deals with CDK2 (gene 1017) (UniProt P24941). Description: NVS_ENZ_hCDK2: NovaScreen (NVS) Enzymatic Assay for human Cyclin-Cependent Kinase 2 (CDK2) (AID 2283144). The method in brief:
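Compounds screened in duplicate at 25 uM, then in singleton concentration-response to a maximum of 50 uM, against recombinant CDK2; kinase activity read 1 hr after dosing by fluorescence with mobility-shift separation of substrate and product.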

In test [6] the target is human Casein Kinase 1-delta (CK1D), CSNK1D (gene 1453) (UniProt P48730). Description: NVS_ENZ_hCK1D: NovaScreen (NVS) Enzymatic Assay for human Casein Kinase 1-delta (CK1D) (AID 2283148). In short, it runs like this:
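Recombinant human CK1-delta, cell-free; fluorescent substrate with electrophoretic mobility-shift separation of product, read 1 h after dosing. Single 25 uM duplicate screen, then concentration-response up to 50 uM; loss of signal vs DMSO.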

The target of test [7] is human Epidermal Growth Factor Receptor (EGFR), EGFR (gene 1956) (UniProt P00533). Description: NVS_ENZ_hEGFR: NovaScreen (NVS) Enzymatic Assay for human Epidermal Growth Factor Receptor (EGFR) (AID 2283151). In short, it runs like this:
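Cell-free kinase assay, fluorescence plus electrophoretic mobility shift separating substrate and product, read 1 hour after dosing; loss of signal vs DMSO. Duplicate screen at 25 uM, then concentration-response to 50 uM.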

Test [8] has as its target human Dual Specificity Protein Phosphatase 3 (DUSP3), DUSP3 (gene 1845) (UniProt P51452). Description: NVS_ENZ_hDUSP3: NovaScreen (NVS) Enzymatic Assay for human Dual Specificity Protein Phosphatase 3 (DUSP3) (AID 2283152). The method in brief: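 Cell-free fluorescence-intensity enzyme activity assay with recombinant protein and substrate; loss of signal fitted relative to DMSO baseline. Primary screen in duplicate at 25 uM, actives then run in concentration series; measured 0 h after dosing.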

Test [9] concerns the target human Ephrin type-A Receptor 2 (EphA2), EPHA2 (gene 1969) (UniProt P29317). Nature of the test: NVS_ENZ_hEphA2: NovaScreen (NVS) Enzymatic Assay for human Ephrin type-A Receptor 2 (EphA2) (AID 2283155). The method in brief: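 Enzyme activity of recombinant EphA2 read by fluorescence after mobility-shift separation, 1 h after dosing. Chemicals first tested at 25 uM (duplicate); those passing threshold run as concentration series, top 50 uM, single replicate, relative to DMSO.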

The target in test [10] is human Ephrin type-A Receptor 1 (EphA1), EPHA1 (gene 2041) (UniProt P21709). Description: NVS_ENZ_hEphA1: NovaScreen (NVS) Enzymatic Assay for human Ephrin type-A Receptor 1 (EphA1) (AID 2283158).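 Further: activity is signal loss versus DMSO meaning EphA1 kinase inhibition.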 In short, it runs like this:
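Cell-free kinase activity with recombinant protein, 1 hour after dosing; product separated by electrophoretic mobility shift, fluorescence read. Primary screen at 25 uM in duplicate; hits run as concentration-response up to 50 uM, relative to DMSO.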

The target in test [11] is human Fibroblast Growth Factor Receptor 1 (FGFR1), FGFR1 (gene 2260) (UniProt P11362). Nature of the test: NVS_ENZ_hFGFR1: NovaScreen (NVS) Enzymatic Assay for human Fibroblast Growth Factor Receptor 1 (FGFR1) (AID 2283159).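 On AC50: hits lower the signal so potencies describe inhibitors of the kinase.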 The method in brief:
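Cell-free recombinant kinase with fluorescent substrate, product separated by electrophoretic mobility shift; read 1 hour after dosing, loss of signal relative to DMSO. Initial screen in duplicate at 25 uM, actives followed in concentration series.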

Test [12] addresses Histone deacetylase 3 (Homo sapiens) (UniProt O15379). Nature of the test: NVS_ENZ_hHDAC3: NovaScreen (NVS) Enzymatic Assay for human Histone Deacetylase 3 (HDAC3) (AID 2283163). In short, it runs like this:
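Cell-free enzyme format: loss of fluorescent product after mobility-shift separation, 1 h incubation, recombinant human HDAC3. Single 25 uM duplicate screen first, then concentration series to a 50 uM top for hits; DMSO as baseline.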

For test [13], the target named is Caspase-3 (Homo sapiens) (UniProt P42574). Nature of the test: NVS_ENZ_hCASP3: NovaScreen (NVS) Enzymatic Assay for human Caspase 3 (CASP3) (AID 2283139). In short, it runs like this:
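Single-concentration screening at 25 uM in duplicate, with concentration-response follow-up to a 50 uM maximum for chemicals passing the threshold. Caspase-3 (human, E. coli-expressed) activity was read as substrate fluorescence after 1 h, with loss of signal relative to DMSO.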

The target in test [14] is human Esterase Plasma (ES), BCHE (gene 590) (UniProt P06276). Nature of the test: NVS_ENZ_hES: NovaScreen (NVS) Enzymatic Assay for human Esterase Plasma (ES) (AID 2283157). The method in brief: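 Human plasma-derived enzyme, cell-free, colorimetric readout at 0.25 h. Primary screen 25 uM in duplicate; hits (e.g. ≥30% inhibition) rerun singleton up to 50 uM. DMSO = negative control/baseline.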
human Esterase Plasma (ES), BCHE (gene 590), sequence (P06276 whole entry, looked up): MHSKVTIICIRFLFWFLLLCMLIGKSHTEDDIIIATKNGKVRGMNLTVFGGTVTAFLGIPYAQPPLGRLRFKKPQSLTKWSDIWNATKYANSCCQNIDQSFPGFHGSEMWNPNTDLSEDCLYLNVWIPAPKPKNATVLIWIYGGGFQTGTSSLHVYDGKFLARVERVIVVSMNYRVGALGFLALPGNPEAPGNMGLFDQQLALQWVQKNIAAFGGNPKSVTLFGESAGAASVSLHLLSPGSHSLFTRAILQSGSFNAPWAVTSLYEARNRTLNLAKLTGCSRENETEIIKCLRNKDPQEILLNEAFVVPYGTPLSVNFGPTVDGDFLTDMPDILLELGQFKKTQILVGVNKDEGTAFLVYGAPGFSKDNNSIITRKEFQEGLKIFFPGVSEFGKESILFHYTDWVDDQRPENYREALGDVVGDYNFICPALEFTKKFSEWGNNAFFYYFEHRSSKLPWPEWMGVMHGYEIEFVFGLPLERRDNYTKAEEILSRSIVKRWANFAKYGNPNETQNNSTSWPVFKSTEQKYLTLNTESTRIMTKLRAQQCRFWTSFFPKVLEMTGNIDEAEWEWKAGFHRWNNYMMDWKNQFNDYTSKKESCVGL

For test [15], the target named is human Caspase 4 (CASP4), CASP4 (gene 837) (UniProt P49662). Description: NVS_ENZ_hCASP4: NovaScreen (NVS) Enzymatic Assay for human Caspase 4 (CASP4) (AID 2283143). In short, it runs like this:
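Compounds were first tested in duplicate at 25 uM, and hits were titrated singly to a 50 uM maximum. Recombinant protease from E. coli was read by fluorescence 2 h post-dose, and activity loss was fitted against the DMSO baseline.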

For test [16], the target named is Protein deacetylase HDAC6 (Homo sapiens) (UniProt Q9UBN7). Description: NVS_ENZ_hHDAC6: NovaScreen (NVS) Enzymatic Assay for human Histone Deacetylase 6 (HDAC6) (AID 2283164). The method in brief: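 Concentration-response runs up to 50 uM followed a duplicate 25 uM single-point screen. Deacetylase activity of recombinant human HDAC6 read by fluorescence after 1 h, with mobility-shift separation of substrate and product; DMSO as baseline.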

Test [17] has as its target human FYN Proto-Oncogene, Src family Tyrosine Kinase (Fyn), FYN (gene 2534) (UniProt P06241). Nature of the test: NVS_ENZ_hFyn: NovaScreen (NVS) Enzymatic Assay for human FYN Proto-Oncogene, Src family Tyrosine Kinase (Fyn) (AID 2283161). In short, it runs like this:
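Cell-free kinase activity read by fluorescence after mobility-shift separation of substrate and product, 1 h post-dose. Initial single concentration 25 uM in duplicate, then concentration-response follow-up; DMSO baseline.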

Caspase-3 (Homo sapiens), sequence (P42574 whole entry, looked up): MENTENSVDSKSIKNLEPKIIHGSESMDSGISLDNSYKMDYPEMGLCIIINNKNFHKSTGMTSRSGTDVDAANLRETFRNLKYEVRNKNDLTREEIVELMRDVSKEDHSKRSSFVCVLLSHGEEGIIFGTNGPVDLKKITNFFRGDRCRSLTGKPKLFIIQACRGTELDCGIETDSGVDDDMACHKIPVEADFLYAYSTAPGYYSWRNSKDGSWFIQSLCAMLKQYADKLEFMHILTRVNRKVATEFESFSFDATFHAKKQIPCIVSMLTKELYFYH
human Dual Specificity Protein Phosphatase 3 (DUSP3), DUSP3 (gene 1845), sequence (P51452 whole entry, looked up): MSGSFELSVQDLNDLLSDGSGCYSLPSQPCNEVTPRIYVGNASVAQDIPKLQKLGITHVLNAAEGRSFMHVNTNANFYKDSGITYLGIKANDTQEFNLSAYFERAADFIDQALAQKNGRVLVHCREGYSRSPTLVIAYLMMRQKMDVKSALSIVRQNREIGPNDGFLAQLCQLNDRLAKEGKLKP
human Ephrin type-A Receptor 2 (EphA2), EPHA2 (gene 1969), sequence (P29317 whole entry, looked up): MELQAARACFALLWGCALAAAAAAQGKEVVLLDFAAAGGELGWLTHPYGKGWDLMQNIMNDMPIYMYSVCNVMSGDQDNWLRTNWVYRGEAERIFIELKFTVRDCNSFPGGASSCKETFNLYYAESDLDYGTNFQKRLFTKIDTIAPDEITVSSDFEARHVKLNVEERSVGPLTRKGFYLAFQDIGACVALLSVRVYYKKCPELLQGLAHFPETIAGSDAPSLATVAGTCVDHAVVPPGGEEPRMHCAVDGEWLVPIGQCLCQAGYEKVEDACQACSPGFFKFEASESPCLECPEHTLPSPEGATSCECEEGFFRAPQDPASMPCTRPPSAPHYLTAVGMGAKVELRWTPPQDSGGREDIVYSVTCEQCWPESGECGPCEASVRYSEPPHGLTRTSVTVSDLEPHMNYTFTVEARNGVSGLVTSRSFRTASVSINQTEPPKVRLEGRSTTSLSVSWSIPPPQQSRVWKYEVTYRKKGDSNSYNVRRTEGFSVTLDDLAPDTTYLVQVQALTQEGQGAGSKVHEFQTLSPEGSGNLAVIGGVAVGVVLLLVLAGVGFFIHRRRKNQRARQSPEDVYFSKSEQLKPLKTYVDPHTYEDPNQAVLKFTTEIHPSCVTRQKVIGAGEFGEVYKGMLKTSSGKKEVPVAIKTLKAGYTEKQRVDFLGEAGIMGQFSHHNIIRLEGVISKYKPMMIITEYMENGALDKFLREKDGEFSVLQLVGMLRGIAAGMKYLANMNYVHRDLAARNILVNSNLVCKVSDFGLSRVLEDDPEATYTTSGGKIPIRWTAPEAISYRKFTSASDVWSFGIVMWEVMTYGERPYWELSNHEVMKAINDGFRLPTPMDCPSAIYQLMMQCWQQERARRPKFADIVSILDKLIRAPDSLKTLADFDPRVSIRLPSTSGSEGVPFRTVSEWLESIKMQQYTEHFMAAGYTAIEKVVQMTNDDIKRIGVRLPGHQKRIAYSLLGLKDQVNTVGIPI
human Beta-secretase (BACE), BACE1 (gene 23621), sequence (P56817 whole entry, looked up): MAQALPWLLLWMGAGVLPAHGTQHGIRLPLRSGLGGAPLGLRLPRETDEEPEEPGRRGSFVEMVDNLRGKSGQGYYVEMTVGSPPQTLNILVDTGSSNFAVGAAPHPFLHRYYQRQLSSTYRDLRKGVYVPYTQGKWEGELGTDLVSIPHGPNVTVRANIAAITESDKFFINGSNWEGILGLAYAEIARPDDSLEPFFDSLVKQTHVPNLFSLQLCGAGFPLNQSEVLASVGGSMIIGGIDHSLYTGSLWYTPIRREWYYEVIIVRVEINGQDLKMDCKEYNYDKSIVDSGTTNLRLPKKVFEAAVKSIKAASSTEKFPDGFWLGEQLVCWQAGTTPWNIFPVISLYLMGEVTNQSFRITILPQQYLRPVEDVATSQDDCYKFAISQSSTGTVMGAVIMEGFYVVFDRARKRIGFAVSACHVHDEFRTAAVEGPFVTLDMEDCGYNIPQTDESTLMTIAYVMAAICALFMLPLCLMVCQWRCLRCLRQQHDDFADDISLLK
human AKT serine/threonine Kinase 1 (AKT1), AKT1 (gene 207), sequence (P31749 whole entry, looked up): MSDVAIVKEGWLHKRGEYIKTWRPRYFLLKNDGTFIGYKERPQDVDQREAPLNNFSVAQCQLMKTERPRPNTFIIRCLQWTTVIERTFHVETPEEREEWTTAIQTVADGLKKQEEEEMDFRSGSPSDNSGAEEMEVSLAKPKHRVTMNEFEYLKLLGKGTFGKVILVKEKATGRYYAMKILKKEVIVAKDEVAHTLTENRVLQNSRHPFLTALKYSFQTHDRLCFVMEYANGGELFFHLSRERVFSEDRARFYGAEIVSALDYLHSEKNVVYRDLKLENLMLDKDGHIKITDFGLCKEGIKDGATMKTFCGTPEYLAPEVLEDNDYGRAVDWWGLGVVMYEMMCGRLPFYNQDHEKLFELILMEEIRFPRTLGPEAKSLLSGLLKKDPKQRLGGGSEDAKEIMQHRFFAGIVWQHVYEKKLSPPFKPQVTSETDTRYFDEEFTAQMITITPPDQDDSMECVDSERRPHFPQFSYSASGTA
human FYN Proto-Oncogene, Src family Tyrosine Kinase (Fyn), FYN (gene 2534), sequence (P06241 whole entry, looked up): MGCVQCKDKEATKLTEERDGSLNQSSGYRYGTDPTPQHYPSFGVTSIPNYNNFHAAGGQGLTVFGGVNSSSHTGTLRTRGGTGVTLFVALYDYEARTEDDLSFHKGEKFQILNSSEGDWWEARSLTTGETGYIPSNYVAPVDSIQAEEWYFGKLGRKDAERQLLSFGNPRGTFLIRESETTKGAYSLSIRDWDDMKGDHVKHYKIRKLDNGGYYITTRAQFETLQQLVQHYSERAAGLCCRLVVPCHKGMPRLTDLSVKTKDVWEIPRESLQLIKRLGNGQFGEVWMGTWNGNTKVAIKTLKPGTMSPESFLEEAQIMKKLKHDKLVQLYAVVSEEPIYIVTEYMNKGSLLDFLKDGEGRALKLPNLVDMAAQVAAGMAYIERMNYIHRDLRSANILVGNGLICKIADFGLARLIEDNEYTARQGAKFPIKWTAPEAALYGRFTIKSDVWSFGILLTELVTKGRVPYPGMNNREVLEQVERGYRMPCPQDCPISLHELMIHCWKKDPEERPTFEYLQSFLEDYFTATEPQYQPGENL
human Casein Kinase 1-delta (CK1D), CSNK1D (gene 1453), sequence (P48730 whole entry, looked up): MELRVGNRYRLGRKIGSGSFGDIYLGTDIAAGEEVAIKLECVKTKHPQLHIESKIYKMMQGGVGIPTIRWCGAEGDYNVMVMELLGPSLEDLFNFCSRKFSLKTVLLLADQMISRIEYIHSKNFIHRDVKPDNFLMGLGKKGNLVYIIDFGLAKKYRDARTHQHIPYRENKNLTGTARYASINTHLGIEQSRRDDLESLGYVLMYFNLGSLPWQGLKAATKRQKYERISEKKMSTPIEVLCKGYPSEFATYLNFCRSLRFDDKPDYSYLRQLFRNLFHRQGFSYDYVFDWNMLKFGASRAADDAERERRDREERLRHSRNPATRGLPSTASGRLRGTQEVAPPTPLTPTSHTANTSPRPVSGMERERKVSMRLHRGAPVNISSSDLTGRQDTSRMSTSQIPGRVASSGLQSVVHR

As usually defined, the AC50 is the concentration giving half of the maximal activity seen. Consider `CCCCCOC(=O)c1ccccc1C(=O)OCCCCC`, for which the half-maximal activity concentration (AC50) in test [1] is 11.5 µM (active). Further, in test [2], the compound was classed as inactive.

On to `CC(C)N(Cc1ccccc1)C(=O)C(C)(C)C`, for which the compound was called inactive in test [3].

As to `CCNS(=O)(=O)C(F)(F)C(F)(F)C(F)(F)C(F)(F)C(F)(F)C(F)(F)C(F)(F)C(F)(F)F`, the outcome in test [3], in test [4], in [5], in test [6], in test [7] and in [8] was inactive. The call in test [9], in [10], in [11] and in test [12] was inactive. Besides, the AC50 in test [1] is 8.43 µM (active).

In the case of `Cc1ccc(N)c(N)c1`, the compound was classed as inactive in [1] and in test [4].

Consider `CC(C)(O)c1cnn2c(-c3ccc(F)c(-c4c(F)cccc4C#N)c3)cnc2n1`, for which the figures for the concentration at half-maximal activity (AC50) in test [1] and in test [8] were 5.34 µM (active) and 40.8 µM (active), respectively. Besides, in test [6], the call was inactive.

As for `Nc1ccc(Cl)cc1N`, the AC50 in test [13] was 4.4 µM (active); in [1], 2.52 µM (active); in test [8] it was 6.31 µM (active). The compound was classed as inactive in test [2], in [14] and in [12].

Turning to `c1ccc(NNc2ccccc2)cc1`, the compound was classed as inactive in test [3], in test [4], in test [15] and in test [16]. Also, the concentration at half-maximal activity (AC50) in test [14] is 31.6 µM (active).

As for `CCC[CH2][Sn]([Cl])([CH2]CCC)[CH2]CCC`, the AC50 in test [1] was 4.02 µM (active); in test [8], 6.34 µM (active). Also, the compound was called inactive in test [4] and in [17].

As to `CN(C)C(=O)Nc1ccc(Cl)cc1`, the result in test [4], in [9] and in test [14] was inactive.

As for `CCCCCCCCOC(=O)c1ccc(C(=O)OCCCCCCCC)c(C(=O)OCCCCCCCC)c1`, the outcome in test [13] and in test [9] was inactive. Besides, the AC50 in test [1] was 11.2 µM (active); in test [2] it was 37.9 µM (active).

Turning to `Cc1cc(N=Nc2ccccc2C)ccc1N`, the AC50 in [1] is 25 µM (active).

Regarding `c1ccc2c(c1)-c1cccc3cccc-2c13`, the half-maximal activity concentration (AC50) in test [1] was 1.18 µM (active). For the same compound, the call in test [17] was inactive.

On to `O=C1CCCO1`, for which the outcome in test [4] was inactive.

`CN(C)[C@@H]1C(=O)C(C(N)=O)=C(O)[C@@]2(O)C(=O)C3=C(O)c4c(O)cccc4[C@@](C)(O)[C@H]3C[C@@H]12`: the outcome in test [1] and in test [14] was inactive. Also, the AC50 in [8] is 7.39 µM (active); in test [2], 18.5 µM (active).

Take `O=P(OCCCl)(OCCCl)OCCCl`: the result in [3] and in [4] was inactive.

As to `Oc1ccc2ccc3cccc4ccc1c2c34`, the AC50 is 8.84 µM (active) in [1], 5.26 µM (active) in test [15], 4.52 µM (active) in test [2] and 14.9 µM (active) in test [11].

Regarding `CCCSC(=O)N(CCC)CCC`, in test [13], the call was inactive.

`CCCCCCCCn1sccc1=O`: the outcome in test [4] and in test [10] was inactive. The AC50 in [8] was 26 µM (active).

Take `C[N+](C)(C)CC1CO1` (stereo not given): the result in [4] was inactive.
